The source of these data is PubChem BioAssay (NCATS).

Each structure is given as a SMILES string. Results filed as inconclusive are left out. Active and inactive are the calls of the source. Unless noted, calls come from the whole dose curve; as a rule, active = well fitted curve in either direction with a large enough effect (not every such curve was filed as active); inconclusive = small, poorly fitted or top-dose-only effect, or another doubt; inactive = flat fitted curve, though single readings scatter.

The target in experiment [1] is Lysosomal acid glucosylceramidase (Homo sapiens) (UniProt P04062). The experiment can be described thus: Glucocerebrosidase-p2 (AID 348; in the data active = potency below about 10 µM; note: potency is the fitted concentration of half-maximal effect). The conditions noted are these: purified GBA, blue fluorogenic substrate, 40 min. The essentials: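 Compounds titrated from 0.6 nM upwards against 0.2 nM enzyme in pH 5.9 citric acid/KH2PO4, taurocholate, tween-20; blue fluorogenic substrate 80 uM, 40 min room temperature, stopped and read Ex 365/Em 440 for AC50.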

Experiment [2] is described as follows: AP1 Signaling Pathway (AID 357).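 Note: ME-180 reporter cells stimulated with EGF at its EC50 level; % is set by controls: 0 for no effect and ±100 for the full control effect.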 The conditions noted are these: ME-180 AP-1-bla reporter, EGF-induced, beta-lactamase ratio, 5 h; at 7.69 µM (top of the series) unless noted. The procedure, abridged: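 Titration-series screen for positive or negative modulators of EC50 EGF-induced signaling in ME-180 cells carrying an AP-1-driven beta-lactamase reporter. After 5 hours at 37 degrees Celsius, CCF4 460nm/530nm emission ratio gave %Activity; AC50 values derived.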

The target in experiment [3] is Cytochrome P450 1A2 (Homo sapiens) (UniProt P05177). Nature of the experiment: p450-cyp1a2 (AID 410; calls by dose curve; note: potency is the fitted concentration of half-maximal effect;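 for activity change, negative = inhibition: -100% = full effect of reference inhibitor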). The following applies: recombinant CYP1A2, luciferin-ME demethylation, luminescence; series mostly up to 57 µM. The procedure, abridged:
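Luminescent readout of luciferin formed from Luciferin-ME by human CYP1A2; data normalized against complete inhibition by 57 uM furafylline. Enzyme 20nM, substrate 100uM at Km, 100mM KPO4 buffer, 60 min reaction at room temperature.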

Experiment [4] in a line: Stat Signaling Pathway (AID 446).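 Note: ME-180 cervical cancer cells given 40 pM IL-6 alongside compound; SIE-controlled beta-lactamase reporter measured as 460/530 nm FRET emission ratio; % is set by controls: 0 for no effect and ±100 for the full control effect.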 The conditions noted are these: ME-180 SIE beta-lactamase reporter, IL-6 stimulated, 5 h; at 7.69 µM (top of the series) unless noted. The procedure, abridged: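 IL-6/STAT signaling read in ME-180 cells via an SIE beta-lactamase reporter. Stimulus was 40 pM IL-6 (its AC50) for 5 hrs, so both activation and inhibition register.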
Experiment [5] concerns the target Glucocorticoid receptor (Homo sapiens) (UniProt P04150). The experiment can be described thus: GR-EFC Redistribution (AID 451; calls by dose curve; note: potency is the fitted concentration of half-maximal effect). The following applies: CHO-K1 GR-EFC translocation, beta-gal luminescence, 2 h. The essentials:
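Translocation of GR-ED fusion to nuclear EA restores b-gal, read by luminescence after 1 h room-temperature detection. Engineered CHO-K1 biosensor cells, 1,000/well, exposed 2 h at 37 C to titrations up to 46 uM final.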

Experiment [6] concerns the target Mitogen-activated protein kinase 10 (Mus musculus) (UniProt Q61831). The experiment can be described thus: JNK3 AlphaScreen Assay (AID 530).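 Note: kinase came from lysate of stimulated human HepG2 cells; signal reports phosphorylation of biotinylated GST-cJun 1-79 at Ser73 with 10 µM ATP; % is set by controls: 0 for no effect and ±100 for the full control effect.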 The following applies: JNK3 lysate, c-Jun phosphorylation; series mostly up to 57.1 µM. The procedure, abridged: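 Compound titrations were preincubated 15 minutes at room temperature with substrate, antibody and pre-activated JNK3-containing HepG2 lysate. Reactions were started with 10 uM ATP and stopped with EDTA-containing bead buffer for AlphaScreen detection.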
For orientation: Bead proximity is the source of the signal in Alpha formats.

For experiment [7], the target named is 3',5'-cyclic-AMP phosphodiesterase 4B (Homo sapiens) (UniProt Q07343). The experiment can be described thus: qHTS Assay for Inhibitors of PDE-IV (AID 607; active = well fitted activation curve with a large enough effect in the main read-out, with a control signal flat, not every such curve was filed as active; note: % of control where 0% means no effect). The following applies: HEK293 ACTOne CNG channel cells, membrane potential fluorescence; series mostly up to 22.9 µM. The essentials: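 Live HEK293 cells with a modified cyclic nucleotide-gated (CNG) channel report intracellular cAMP via membrane-potential dye fluorescence (ex 535/em 590 nm). Endogenous PDE-IV was targeted. Compounds were tested at up to 22.9 uM final; RO 20-1724 100 uM served as control.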
Background: qHTS replaces the single test concentration by a dilution series.

Experiment [8] has as its target Cytochrome P450 3A4 (Homo sapiens) (UniProt P08684). Nature of the experiment: qHTS Assay for Activators of Cytochrome P450 3A4 (AID 885; active = well fitted curve in the direction sought with a large enough effect; an effect the other way counts as inactive or inconclusive; note: nearly all actives have a fitted effect of over 65% in size; note: potency is the fitted concentration of half-maximal effect). The conditions noted are these: recombinant CYP3A4, Luciferin-PPXE luminescence, 60 min; series mostly up to 57.1 µM. The essentials:
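Quantitative HTS format: compounds preincubated with 20nM human CYP3A4 and Luciferin-PPXE substrate at KM, reaction started by NADPH regeneration, stopped after 60 min, luciferase luminescence read 20 min later.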

Experiment [9] can be described thus: qHTS Assay for Lipid Storage Modulators (AID 1519; calls by dose curve). The following applies: Drosophila S3 cells, BODIPY lipid droplet/cell ratio, laser cytometry, cells loaded with oleic acid; for activity change, negative = inhibition: at 57.5 µM (top of the series). The essentials:
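Cells seeded at 5,000 per well were treated with compounds over a concentration series and loaded with oleic acid (400 uM, as added). Lipid droplet fluorescence (488 nm excitation, 500-530 nm channel) was read by laser-scanning cytometry and normalized to 20 uM Triacsin C.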

Experiment [10] is described as follows: Primary qHTS for small molecule stabilizers of the endoplasmic reticulum resident proteome: Secreted ER Calcium Modulated Protein (SERCaMP) assay (AID 1508630; active = well fitted curve in the direction sought with a large enough effect; an effect the other way counts as inactive or inconclusive; note: % is set by controls: 0 for no effect and ±100 for the full control effect). The following applies: SH-SY5Y GLuc-SERCaMP (Gaussia luciferase released on ER calcium loss) secretion, thapsigargin, luminescence; series mostly up to 38.4 µM. The essentials: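 GLuc-SERCaMP-expressing SH-SY5Y cells, pretreated 16 h with compound, are challenged with thapsigargin to empty ER calcium stores; after 4 h, coelenterazine is added directly to the medium and luminescence is imaged.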

Experiment [11] deals with Cytochrome P450 3A4 (Homo sapiens) (UniProt P08684). Nature of the experiment: qHTS Assay for Inhibitors and Substrates of Cytochrome P450 3A4 (AID 884; active = well fitted curve in the direction sought with a large enough effect; an effect the other way counts as inactive or inconclusive; note: nearly all actives have a fitted effect of over 50% in size; note: potency is the fitted concentration of half-maximal effect). The conditions noted are these: recombinant CYP3A4, Luciferin-PPXE luminescence; series mostly up to 57.1 µM. The essentials:
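20 nM human CYP3A4 with 25 uM Luciferin-PPXE (at KM) in 200 mM KPO4, preincubated 10 min with compound; NADPH regeneration started a 60 min RT reaction. Luciferin detected by luminescence, normalized to 57 uM ketoconazole as full inhibition.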

Experiment [12] has as its target Cytochrome P450 2C9 (Homo sapiens) (UniProt P11712). Nature of the experiment: qHTS Assay for Inhibitors and Substrates of Cytochrome P450 2C9 (AID 883; active = well fitted curve in the direction sought with a large enough effect; an effect the other way counts as inactive or inconclusive; note: % is set by controls: 0 for no effect and ±100 for the full control effect; nearly all actives have a fitted effect of over 60% in size). The following applies: recombinant CYP2C9, luciferin-H luminescence, 60 min; series mostly up to 57.1 µM. The essentials: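 Inhibition of CYP2C9 is scored as loss of luminescence, with 57uM sulphaphenazole defining 100% inhibition. Substrate Luciferin-H is used at 100uM, equal to its KM; enzyme at 10nM in 25mM KPO4, 60 min at 37C with NADPH regeneration.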

Experiment [13] in a line: qHTS Assay for Identification of Small Molecule Agonists for Hypoxia Response Element Signaling Pathway (AID 914; active = well fitted activation curve with a large enough effect in the signal ratio, with a control signal flat, not every such curve was filed as active; the % refers to the signal ratio; note: % of control where 0% means no effect). The following applies: ME-180 (cervical carcinoma) HRE-bla reporter, beta-lactamase ratio, CoCl2, 17 h; activation: stronger effect = higher value. The procedure, abridged: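 A beta-lactamase reporter under hypoxia response element control in ME-180 cells served as the system. Compound titrations plus EC50 CoCl2 ran 17 h at 37 degrees Celsius; AC50 values were fitted from %Activity.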

The mark [14] stands for this setting: measured here: cell count channel max response.
Where [15] appears, read: measured here: lipid channel max response.

Glucocorticoid receptor (Homo sapiens), sequence (P04150 whole entry, looked up, the tested form may be a part): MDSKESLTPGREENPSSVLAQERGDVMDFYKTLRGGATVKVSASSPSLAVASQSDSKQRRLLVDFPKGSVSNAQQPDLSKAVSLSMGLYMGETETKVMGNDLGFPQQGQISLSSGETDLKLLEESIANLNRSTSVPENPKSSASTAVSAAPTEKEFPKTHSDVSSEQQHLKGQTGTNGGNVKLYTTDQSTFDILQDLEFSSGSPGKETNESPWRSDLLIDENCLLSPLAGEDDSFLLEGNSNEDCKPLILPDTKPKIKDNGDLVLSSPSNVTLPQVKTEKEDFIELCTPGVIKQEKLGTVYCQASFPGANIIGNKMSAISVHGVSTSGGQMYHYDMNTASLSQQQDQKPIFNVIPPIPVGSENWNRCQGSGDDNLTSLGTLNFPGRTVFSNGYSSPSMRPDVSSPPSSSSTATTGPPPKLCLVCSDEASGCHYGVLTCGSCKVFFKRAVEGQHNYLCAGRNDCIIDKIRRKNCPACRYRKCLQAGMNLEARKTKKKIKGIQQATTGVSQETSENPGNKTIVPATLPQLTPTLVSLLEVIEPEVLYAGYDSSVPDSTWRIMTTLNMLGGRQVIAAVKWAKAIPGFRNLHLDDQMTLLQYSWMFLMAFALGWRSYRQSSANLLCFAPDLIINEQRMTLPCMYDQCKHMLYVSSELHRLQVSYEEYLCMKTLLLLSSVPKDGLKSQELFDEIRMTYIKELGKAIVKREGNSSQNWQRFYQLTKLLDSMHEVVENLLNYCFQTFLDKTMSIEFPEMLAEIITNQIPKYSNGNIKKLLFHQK
Lysosomal acid glucosylceramidase (Homo sapiens), sequence (P04062 whole entry, looked up): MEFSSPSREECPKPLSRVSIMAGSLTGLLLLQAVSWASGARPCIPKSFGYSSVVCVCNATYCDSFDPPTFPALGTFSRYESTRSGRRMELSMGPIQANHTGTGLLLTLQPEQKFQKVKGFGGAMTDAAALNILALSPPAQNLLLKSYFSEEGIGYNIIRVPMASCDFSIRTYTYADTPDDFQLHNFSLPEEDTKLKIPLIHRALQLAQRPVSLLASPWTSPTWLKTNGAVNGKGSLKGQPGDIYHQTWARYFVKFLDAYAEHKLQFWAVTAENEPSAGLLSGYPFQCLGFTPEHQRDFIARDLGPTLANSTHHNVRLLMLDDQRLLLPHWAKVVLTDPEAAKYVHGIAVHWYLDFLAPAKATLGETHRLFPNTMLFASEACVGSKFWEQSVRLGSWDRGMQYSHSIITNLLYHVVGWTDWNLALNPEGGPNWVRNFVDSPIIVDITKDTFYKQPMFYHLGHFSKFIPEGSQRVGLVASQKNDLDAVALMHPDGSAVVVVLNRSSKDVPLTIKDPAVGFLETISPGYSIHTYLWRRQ
Cytochrome P450 3A4 (Homo sapiens), sequence (P08684 whole entry, looked up): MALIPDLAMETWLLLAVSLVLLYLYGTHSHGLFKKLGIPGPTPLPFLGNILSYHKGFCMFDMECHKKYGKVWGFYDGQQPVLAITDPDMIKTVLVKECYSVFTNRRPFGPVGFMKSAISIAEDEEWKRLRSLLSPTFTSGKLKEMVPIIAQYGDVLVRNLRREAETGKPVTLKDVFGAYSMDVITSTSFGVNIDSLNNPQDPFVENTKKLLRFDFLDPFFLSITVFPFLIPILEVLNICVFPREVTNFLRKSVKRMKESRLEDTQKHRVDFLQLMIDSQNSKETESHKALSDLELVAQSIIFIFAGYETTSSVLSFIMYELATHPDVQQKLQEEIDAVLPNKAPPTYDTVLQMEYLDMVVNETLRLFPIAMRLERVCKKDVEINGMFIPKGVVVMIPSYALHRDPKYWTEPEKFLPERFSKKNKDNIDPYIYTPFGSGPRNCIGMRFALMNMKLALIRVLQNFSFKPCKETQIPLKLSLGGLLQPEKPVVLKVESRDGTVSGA
3',5'-cyclic-AMP phosphodiesterase 4B (Homo sapiens), sequence (Q07343 whole entry, looked up): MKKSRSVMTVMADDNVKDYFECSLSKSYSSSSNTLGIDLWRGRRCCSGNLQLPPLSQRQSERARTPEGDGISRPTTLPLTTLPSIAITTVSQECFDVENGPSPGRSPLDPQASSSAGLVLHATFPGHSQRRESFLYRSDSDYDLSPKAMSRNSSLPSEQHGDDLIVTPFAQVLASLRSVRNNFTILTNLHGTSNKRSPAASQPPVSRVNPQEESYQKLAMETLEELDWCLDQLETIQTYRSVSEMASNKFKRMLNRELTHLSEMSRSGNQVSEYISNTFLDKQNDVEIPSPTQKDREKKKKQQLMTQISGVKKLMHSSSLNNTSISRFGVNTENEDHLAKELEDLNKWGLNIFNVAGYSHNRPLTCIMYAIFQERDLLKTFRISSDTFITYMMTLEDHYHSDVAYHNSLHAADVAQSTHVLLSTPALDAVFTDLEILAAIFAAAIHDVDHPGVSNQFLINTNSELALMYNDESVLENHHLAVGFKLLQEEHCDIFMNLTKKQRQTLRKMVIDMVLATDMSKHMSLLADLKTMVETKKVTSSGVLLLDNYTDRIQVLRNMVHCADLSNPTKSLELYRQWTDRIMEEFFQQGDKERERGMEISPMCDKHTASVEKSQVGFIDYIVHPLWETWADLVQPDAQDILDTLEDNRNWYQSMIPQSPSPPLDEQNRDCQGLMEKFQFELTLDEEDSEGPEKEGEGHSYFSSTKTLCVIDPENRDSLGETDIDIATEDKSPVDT
Cytochrome P450 1A2 (Homo sapiens), sequence (P05177 whole entry, looked up): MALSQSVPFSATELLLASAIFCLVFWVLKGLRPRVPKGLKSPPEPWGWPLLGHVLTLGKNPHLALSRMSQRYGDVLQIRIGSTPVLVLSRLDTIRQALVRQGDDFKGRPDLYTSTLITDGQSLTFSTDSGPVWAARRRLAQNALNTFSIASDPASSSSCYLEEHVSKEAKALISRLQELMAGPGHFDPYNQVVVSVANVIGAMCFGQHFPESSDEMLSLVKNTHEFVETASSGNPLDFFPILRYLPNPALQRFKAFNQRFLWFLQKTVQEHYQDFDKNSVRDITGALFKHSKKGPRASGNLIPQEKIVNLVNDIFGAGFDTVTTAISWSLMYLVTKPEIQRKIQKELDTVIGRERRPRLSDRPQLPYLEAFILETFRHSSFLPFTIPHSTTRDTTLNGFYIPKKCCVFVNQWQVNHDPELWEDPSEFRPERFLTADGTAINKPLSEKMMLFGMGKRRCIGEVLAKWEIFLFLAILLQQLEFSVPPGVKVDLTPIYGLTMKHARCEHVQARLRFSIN
Cytochrome P450 2C9 (Homo sapiens), sequence (P11712 whole entry, looked up): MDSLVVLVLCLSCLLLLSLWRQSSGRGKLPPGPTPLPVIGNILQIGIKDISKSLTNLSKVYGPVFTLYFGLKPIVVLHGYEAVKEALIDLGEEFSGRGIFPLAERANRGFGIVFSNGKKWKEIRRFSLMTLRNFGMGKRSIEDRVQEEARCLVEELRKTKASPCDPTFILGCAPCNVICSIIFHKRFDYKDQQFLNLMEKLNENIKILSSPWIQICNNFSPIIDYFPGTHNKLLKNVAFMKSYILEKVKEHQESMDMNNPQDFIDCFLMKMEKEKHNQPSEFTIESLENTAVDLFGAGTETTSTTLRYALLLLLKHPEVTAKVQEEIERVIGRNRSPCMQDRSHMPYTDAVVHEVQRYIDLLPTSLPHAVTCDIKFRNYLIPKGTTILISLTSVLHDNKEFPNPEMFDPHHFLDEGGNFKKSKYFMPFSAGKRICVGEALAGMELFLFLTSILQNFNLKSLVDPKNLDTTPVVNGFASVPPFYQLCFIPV

Regarding `COc1ccccc1CN1CCCC2(CCN(C(=O)c3c(C)noc3C)CC2)C1`, the Potency in experiment [1] was > 11.4 µM (inactive); in experiment [5], > 46 µM (inactive). Besides, the activity change, negative = inhibition was -9.04% (inactive) in experiment [2] and 1.7% (inactive) in experiment [9]. The Potency result in experiment [3], in [6], in experiment [7] and in [8] was “inactive” in each case. In addition, in experiment [4], the activity, negative = inhibition is -7.32% (inactive). In addition, the values for the max response in experiment [9] (setting [14]) and in experiment [9] (setting [15]) were 14.6% and 17.9%, respectively. Also, the outcome in experiment [10] was inactive.

`N#Cc1cccc(NC(=O)N2CCC3(CC2)CCN(C(=O)c2cccc(F)c2)CC3)c1`: the Potency is > 11.4 µM (inactive) in experiment [1], > 46 µM (inactive) in [5] and 7.94 µM (active) in [8]. For the same molecule, the activity change, negative = inhibition is -11.8% (inactive) in [2] and 5.01% (inactive) in experiment [9]. The Potency entry in experiment [3], in [6], in [7] and in experiment [11] was “inactive” each time. Further, the activity, negative = inhibition in experiment [4] was -7.8% (inactive). Also, the figures for the max response in [9] (setting [14]) and in experiment [9] (setting [15]) were 6.66% and 13.2%, respectively. In addition, the result in experiment [10] was inactive.

As for `O=S(=O)(c1ccccc1)N1CCC2(CC1)CN(c1ccccn1)C2`, the Potency is > 11.4 µM (inactive) in [1] and > 46 µM (inactive) in experiment [5]. Besides, the activity change, negative = inhibition was 16% (inactive) in experiment [2] and -4.43% (inactive) in experiment [9]. In addition, the Potency result in [3], in experiment [6], in [7] and in experiment [8] was “inactive” throughout. For the same molecule, the activity, negative = inhibition in [4] was -15% (inactive). Also, the max response in [9] (setting [14]) was -4.86%; in [9] (setting [15]), -8.67%. Moreover, the outcome in [10] was inactive.

For `Cn1cccc1C(=O)N1CCC2(CC1)CN(c1ccccn1)C2`, the Potency in experiment [1] was > 11.4 µM (inactive); in experiment [5], > 46 µM (inactive); in experiment [8] it was 12.6 µM (active). The activity change, negative = inhibition is 2.02% (inactive) in experiment [2] and 5.7% (inactive) in experiment [9]. Also, the Potency result in [3], in [6], in experiment [7] and in experiment [11] was “inactive” each time. In [4], the activity, negative = inhibition is -6.36% (inactive). Besides, the max response in [9] (setting [14]) came out at 7.05%; in experiment [9] (setting [15]), 13.8%. Also, the result in [10] was inactive.

Turning to `Cc1noc(C)c1C(=O)N1CCC2(CCN(Cc3ccccc3)CC2)CC1`, the Potency in experiment [1] was > 11.4 µM (inactive); in [5], > 46 µM (inactive). Further, the results for the activity change, negative = inhibition in [2] and in experiment [9] were 6.02% (inactive) and 0.801% (inactive), respectively. Besides, the Potency entry in [3], in [6], in [7] and in experiment [12] was “inactive” in each case. Besides, in [4], the activity, negative = inhibition is 1% (inactive). Further, the activation in experiment [13] is -10.3% (inactive). Besides, the max response in [9] (setting [14]) was determined as 19.5%; in experiment [9] (setting [15]), 22%. Besides, the result in experiment [10] was inactive.

In the case of `O=C(c1cccc(F)c1)N1CCC[C@@]2(CCN(c3ccccc3)C2)C1`, the Potency in experiment [1] was > 11.4 µM (inactive); in experiment [5], > 46 µM (inactive); in [11] it was 6.31 µM (active). Further, the activity change, negative = inhibition was -6.87% (inactive) in experiment [2] and 4.17% (inactive) in experiment [9]. For the same molecule, the Potency result in experiment [3], in [6], in [7] and in [8] was “inactive” in each case. In [4], the activity, negative = inhibition was -5.23% (inactive). The values for the max response in [9] (setting [14]) and in [9] (setting [15]) were 8.88% and 15.7%, respectively. The outcome in experiment [10] was inactive.

In the case of `N#Cc1ccc(CN2CC[C@@]3(CCCN(C(=O)c4cc(C(F)(F)F)cc(C(F)(F)F)c4)C3)C2)cc1`, the Potency in experiment [1] was > 11.4 µM (inactive); in experiment [3], 25.1 µM (active); in [5], > 46 µM (inactive); in experiment [11], 5.01 µM (active). For the same molecule, the activity change, negative = inhibition in experiment [2] is 17.7% (inactive); in experiment [9] it was 2.06% (inactive). Further, the activity, negative = inhibition in experiment [4] is -2.46% (inactive). For the same molecule, the Potency entry in experiment [6], in experiment [7] and in experiment [8] was “inactive” each time. Further, in experiment [13], the activation is 13.6% (inactive). Also, the max response in [9] (setting [14]) was -0.217%; in experiment [9] (setting [15]) it was 4.67%. Also, in [10], the result was inactive.
